From PubChem BioAssay (NCI)
This is part of a sample that, as a whole, favours compounds with a hit. Of some 83,000 tested, about 20% had one in any assay.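 48-hour exposure, single concentration, 96-well plates; percent growth endpoint where 0 means no net growth. Active: below 10.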 Calls of active or inactive are those of the source.

Experiments:
Experiment in all cases: NCI-60 one-dose screen, 48 h (100 = growth as untreated, 0 = no growth, -100 = all killed)
Conditions in all cases: 10 µM unless noted
NCI-H23 lung = test system: NCI-H23 lung
NCI-H226 lung = test system: NCI-H226 lung
NCI-H322M lung = test system: NCI-H322M lung
HOP-62 NSCLC = test system: HOP-62 NSCLC
NCI-H460 lung = test system: NCI-H460 lung
HOP-92 NSCLC = test system: HOP-92 NSCLC
NCI-H522 lung = test system: NCI-H522 lung
A549/ATCC NSCLC = test system: A549/ATCC NSCLC
786-0 renal = test system: 786-0 renal
COLO 205 colon = test system: COLO 205 colon
DU-145 prostate = test system: DU-145 prostate
K-562 leukemia = test system: K-562 leukemia
MALME-3M melanoma = test system: MALME-3M melanoma
MDA-MB-231 breast = test system: MDA-MB-231 breast
RXF 393 renal = test system: RXF 393 renal
SF-268 CNS = test system: SF-268 CNS
SF-295 CNS = test system: SF-295 CNS
SF-539 CNS = test system: SF-539 CNS
UACC-257 melanoma = test system: UACC-257 melanoma
M14 melanoma = test system: M14 melanoma

Measured: growth

O=C(Cn1c(-c2ccccc2)nc2ccccc21)N=Nc1c(O)[nH]c2ccc(Br)cc12
inactive: NCI-H522 lung 29.5%
active: NCI-H23 lung 3.3% | NCI-H226 lung -59.9% | NCI-H322M lung -6.14% | HOP-62 NSCLC -68.1% | NCI-H460 lung -29.9% | HOP-92 NSCLC -60.6% | A549/ATCC NSCLC 8.52% | 786-0 renal -56.2% | COLO 205 colon -66.9% | DU-145 prostate 3.6% | K-562 leukemia 6% | MALME-3M melanoma -20.5% | MDA-MB-231 breast -56.8% | RXF 393 renal -80% | SF-268 CNS -0.321% | SF-295 CNS -80.4% | SF-539 CNS -80.9% | UACC-257 melanoma 9.11% | M14 melanoma 5.92%

COc1ccccc1/C=C/c1cccc(NC(=S)NCCCCN(C)C)c1
active: NCI-H23 lung -97.5% | NCI-H226 lung -71.5% | NCI-H322M lung -87.4% | HOP-62 NSCLC -51.1% | NCI-H460 lung -74.2% | HOP-92 NSCLC -60.9% | NCI-H522 lung -66% | A549/ATCC NSCLC -51.7% | 786-0 renal -55.3% | COLO 205 colon -68.2% | DU-145 prostate -69% | K-562 leukemia 1.56% | MALME-3M melanoma -90.6% | MDA-MB-231 breast -89.8% | RXF 393 renal -94.2% | SF-268 CNS 6.05% | SF-295 CNS -100% | SF-539 CNS -93% | UACC-257 melanoma -82.6% | M14 melanoma -74%

CCCSc1nnc(-c2sc3nc4ccccc4n3c2C)o1
inactive: NCI-H23 lung 111% | NCI-H226 lung 106% | NCI-H322M lung 102% | HOP-62 NSCLC 132% | NCI-H460 lung 103% | HOP-92 NSCLC 101% | NCI-H522 lung 100% | A549/ATCC NSCLC 99.8% | 786-0 renal 81.5% | COLO 205 colon 131% | DU-145 prostate 103% | K-562 leukemia 97.4% | MALME-3M melanoma 116% | MDA-MB-231 breast 108% | RXF 393 renal 87.3% | SF-268 CNS 115% | SF-295 CNS 105% | SF-539 CNS 108% | UACC-257 melanoma 102% | M14 melanoma 106%

COc1ccc(SC2c3cc(OC)ccc3Oc3nc(N)c(C#N)c(N)c32)cc1 (stereo not given)
inactive: NCI-H23 lung 85.6% | NCI-H226 lung 87.1% | NCI-H322M lung 83.5% | HOP-62 NSCLC 68.2% | NCI-H460 lung 74.3% | HOP-92 NSCLC 116% | NCI-H522 lung 78.4% | A549/ATCC NSCLC 95.8% | 786-0 renal 74.8% | COLO 205 colon 101% | DU-145 prostate 99.1% | K-562 leukemia 65.7% | MALME-3M melanoma 91.3% | MDA-MB-231 breast 82.1% | RXF 393 renal 62% | SF-268 CNS 78.8% | SF-295 CNS 55.2% | SF-539 CNS 78% | UACC-257 melanoma 120% | M14 melanoma 79.7%

Cc1ccc(O)cc1Nc1nc(SCCN2CCOCC2)nc2c1cnn2CC(Cl)c1ccc(Br)cc1 (stereo not given)
inactive: NCI-H23 lung 13.7% | NCI-H226 lung 27.5% | NCI-H322M lung 73.5% | HOP-62 NSCLC 23% | NCI-H522 lung 15.8% | 786-0 renal 11.1% | COLO 205 colon 85.9% | DU-145 prostate 29.5% | SF-268 CNS 23.6% | SF-539 CNS 10.7% | UACC-257 melanoma 18.1%
active: NCI-H460 lung 9.59% | HOP-92 NSCLC -19.8% | A549/ATCC NSCLC -9.82% | K-562 leukemia -38.6% | MALME-3M melanoma 1.03% | MDA-MB-231 breast -30.6% | RXF 393 renal -24.3% | SF-295 CNS -2.67% | M14 melanoma 9.14%

S=C(NCCc1ccccc1)Nc1ccc(OCc2nc3ccc(Cl)cc3[nH]2)cc1
active: NCI-H522 lung -26.8% | MDA-MB-231 breast 9.6% | RXF 393 renal -12.6%
inactive: NCI-H23 lung 28.6% | NCI-H226 lung 67.1% | NCI-H322M lung 57.5% | HOP-62 NSCLC 49.7% | NCI-H460 lung 10.8% | HOP-92 NSCLC 14.4% | A549/ATCC NSCLC 51.2% | 786-0 renal 29% | COLO 205 colon 43.6% | DU-145 prostate 37.3% | K-562 leukemia 10.1% | MALME-3M melanoma 56.5% | SF-268 CNS 52.8% | SF-295 CNS 60.4% | SF-539 CNS 17.8% | UACC-257 melanoma 74.1% | M14 melanoma 46.7%

CCOC(=O)/C(F)=C/C1CC1CCc1ccc(OCC)cc1 (stereo not given)
inactive: NCI-H23 lung 87.3% | NCI-H226 lung 86.8% | NCI-H322M lung 82.5% | HOP-62 NSCLC 124% | NCI-H460 lung 59.2% | HOP-92 NSCLC 91.7% | NCI-H522 lung 97.5% | A549/ATCC NSCLC 50.5% | 786-0 renal 105% | COLO 205 colon 41.8% | DU-145 prostate 50.5% | K-562 leukemia 98.3% | MALME-3M melanoma 89.9% | MDA-MB-231 breast 97.4% | RXF 393 renal 96.2% | SF-268 CNS 90.5% | SF-295 CNS 91.1% | SF-539 CNS 93% | UACC-257 melanoma 105% | M14 melanoma 105%

COc1cc2cc(C(=O)N3C[C@@H](CCl)c4c3cc(OC(=O)N(C)CCSSCCN3CCOCC3)c3ccccc43)[nH]c2c(OC)c1OC
active: NCI-H23 lung -66.9% | NCI-H226 lung -17.2% | NCI-H322M lung 1.49% | HOP-62 NSCLC -49.4% | NCI-H460 lung 0.904% | HOP-92 NSCLC -16.1% | NCI-H522 lung -42.8% | A549/ATCC NSCLC -9.46% | 786-0 renal -65% | COLO 205 colon -80.4% | DU-145 prostate -10.3% | K-562 leukemia 2.13% | MALME-3M melanoma -83.7% | MDA-MB-231 breast -20.2% | RXF 393 renal -86.6% | SF-268 CNS 0.895% | SF-295 CNS -11.3% | SF-539 CNS -72% | UACC-257 melanoma -8.65% | M14 melanoma -81.4%
